Results as given in PubChem BioAssay (EPA / NIEHS).
Records with an inconclusive call do not appear. Activity calls are given as the source filed them. How the source made its calls, unless noted: active means hit-call score of the fitted dose curve at least 0.9, where 1 is the maximum; inactive means score below 0.9.

Key:
[1] = read-out: matrix metalloproteinase-10 (MMP10), MMP10 (gene 4319); experiment: LTEA_HepaRG_MMP10: Life Technologies and Expression Analysis (LTEA) Assay for matrix metalloproteinase-10 (MMP10) using HepaRG (AID 2283517); details: mRNA level, 48 h; actives raise or lower the signal
In short: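 Transcript levels come from Fluidigm qRT-PCR normalized to three housekeeping genes, with curves fitted bidirectionally against 0.5% DMSO. Human HepaRG cells were dosed for 48 hours at concentrations up to 100 uM.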

MYC, MYC (gene 4609) = experiment: LTEA_HepaRG_MYC: Life Technologies and Expression Analysis (LTEA) Assay for MYC using HepaRG (AID 2283518); details: mRNA level, 48 h; actives raise or lower the signal
In short: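 qRT-PCR read-out of MYC transcript (Fluidigm TaqMan, housekeeping-normalized) after 48 h chemical exposure of HepaRG cells; eight concentrations, top 100 uM, half-log steps. Bidirectional curve fitting against 0.5% DMSO vehicle baseline.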

[2] = read-out: matrix metalloproteinase-3 (MMP3), MMP3 (gene 4314); experiment: LTEA_HepaRG_MMP3: Life Technologies and Expression Analysis (LTEA) Assay for matrix metalloproteinase-3 (MMP3) using HepaRG (AID 2283519); details: mRNA level, 48 h; actives raise or lower the signal
In short: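 qRT-PCR read-out of MMP3 mRNA (normalised to three housekeeping genes) in HepaRG liver cells after 48 h chemical exposure; 8-point half-log series, top 100 uM, 0.5% DMSO vehicle. Bidirectional curve fitting against DMSO baseline.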

[3] = read-out: Paternally Expressed 10 (PEG10), PEG10 (gene 23089); experiment: LTEA_HepaRG_PEG10: Life Technologies and Expression Analysis (LTEA) Assay for Paternally Expressed 10 (PEG10) using HepaRG (AID 2283520); details: mRNA level, 48 h; actives raise or lower the signal;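 on AC50: differentiated HepaRG human liver cells in serum-free induction medium with 0.5% DMSO; PEG10 transcript by qRT-PCR normalised to ACTB GAPDH and POLR2A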
In short: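 After 48 h exposure of differentiated HepaRG cells (0.5% DMSO vehicle, eight concentrations up to 100 uM, duplicates), PEG10 mRNA was measured by TaqMan qRT-PCR. Values were normalised to endogenous control genes and analysed bidirectionally against vehicle.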

[4] = read-out: Phosphatase and tensin (PTEN), PTEN (gene 5728); experiment: LTEA_HepaRG_PTEN: Life Technologies and Expression Analysis (LTEA) Assay for Phosphatase and tensin (PTEN) using HepaRG (AID 2283523); details: mRNA level, 48 h; actives raise or lower the signal
In short: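 HepaRG, 48 h exposure, 8-pt half-log series from 100 uM top, 0.5% DMSO vehicle, duplicates. Readout: Fluidigm qRT-PCR of PTEN transcript; housekeeping normalization (ACTB, GAPDH, POLR2A). Gain or loss fitted relative to DMSO baseline.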

[5] = read-out: solute carrier (SLC22A1), SLC22A1 (gene 6580); experiment: LTEA_HepaRG_SLC22A1: Life Technologies and Expression Analysis (LTEA) Assay for solute carrier (SLC22A1) using HepaRG (AID 2283524); details: mRNA level, 48 h; actives raise or lower the signal;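 further: differentiated human HepaRG liver cells in serum-free induction medium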
In short: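 qRT-PCR readout (TaqMan, Fluidigm arrays) of SLC22A1 transcript, normalized to three housekeeping genes; bidirectional curve fit relative to 0.5% DMSO vehicle. Differentiated human HepaRG cells, 48 h chemical exposure, top concentration 100 uM, half-log steps, eight points.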

[6] = read-out: succinate dehydrogenase complex iron sulfur subunit B (SDHB), SDHB (gene 6390); experiment: LTEA_HepaRG_SDHB: Life Technologies and Expression Analysis (LTEA) Assay for succinate dehydrogenase complex iron sulfur subunit B (SDHB) using HepaRG (AID 2283528); details: mRNA level, 48 h; actives raise or lower the signal
In short: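 A human HepaRG culture in serum-free induction medium received test chemicals for 48 h over an eight-point range capped at 100 uM. SDHB expression change was quantified by qRT-PCR.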

[7] = read-out: Signal transducer and activator of transcription 3 (Homo sapiens) (UniProt P40763); experiment: LTEA_HepaRG_STAT3: Life Technologies and Expression Analysis (LTEA) Assay for Signal transducer and activator of transcription (STAT3) using HepaRG (AID 2283529); details: mRNA level, 48 h; actives raise or lower the signal
In short: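 HepaRG, 48 h exposure, 8-pt half-log series (top 100 uM), 0.5% DMSO vehicle, duplicates. Readout: STAT3 transcript by Fluidigm qRT-PCR, housekeeping-normalized; bidirectional fit vs DMSO baseline.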

[8] = read-out: sulfotransferase 2A1 (SULT2A1), SULT2A1 (gene 6822); experiment: LTEA_HepaRG_SULT2A1: Life Technologies and Expression Analysis (LTEA) Assay for sulfotransferase 2A1 (SULT2A1) using HepaRG (AID 2283531); details: mRNA level, 48 h; actives raise or lower the signal
In short: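 HepaRG, 48 h chemical exposure, 8-pt half-log curve from 100 uM in 0.5% DMSO, duplicates. Readout: TaqMan qRT-PCR of SULT2A1 mRNA, housekeeping-normalized. Bidirectional fit vs DMSO baseline.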

[9] = read-out: Transforming Growth Factor (TGFB1), TGFB1 (gene 7040); experiment: LTEA_HepaRG_TGFB1: Life Technologies and Expression Analysis (LTEA) Assay for Transforming Growth Factor (TGFB1) Transporter using HepaRG (AID 2283533); details: mRNA level, 48 h; actives raise or lower the signal
In short: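 qRT-PCR readout of TGFB1 transcript in HepaRG lysates, normalized to three housekeeping genes; gain or loss of signal fitted relative to 0.5% DMSO vehicle. Exposure: 48 h, 8-point curve from 100 uM, duplicate wells.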

TIMP1, TIMP1 (gene 7076) = experiment: LTEA_HepaRG_TIMP1: Life Technologies and Expression Analysis (LTEA) Assay for TIMP1 using HepaRG (AID 2283534); details: mRNA level, 48 h; actives raise or lower the signal
In short: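 HepaRG, 48 h exposure, 8-pt half-log series from 100 uM in 0.5% DMSO, duplicates; TIMP1 transcript by Fluidigm qRT-PCR, housekeeping-normalized; bidirectional curve fit vs DMSO baseline.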

[10] = read-out: Tumor necrosis factor receptor 1 (TNFRSF1A), TNFRSF1A (gene 7132); experiment: LTEA_HepaRG_TNFRSF1A: Life Technologies and Expression Analysis (LTEA) Assay for Tumor necrosis factor receptor 1 (TNFRSF1A) using HepaRG (AID 2283535); details: mRNA level, 48 h; actives raise or lower the signal
In short: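 HepaRG, 48 h plating then 48 h chemical exposure, serum-free induction media; 8-pt CRC from 100 uM, half-log, 0.5% DMSO vehicle, duplicates. Readout: TaqMan qRT-PCR (Fluidigm), housekeeping-gene normalized; bidirectional fit vs DMSO.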

[11] = read-out: Thyroid Hormone Responsive (THRSP), THRSP (gene 7069); experiment: LTEA_HepaRG_THRSP: Life Technologies and Expression Analysis (LTEA) Assay for Thyroid Hormone Responsive (THRSP) using HepaRG (AID 2283536); details: mRNA level, 48 h; actives raise or lower the signal
In short: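 qRT-PCR read-out (Fluidigm TaqMan), housekeeping-normalized (ACTB/GAPDH/POLR2A). HepaRG, 48 h chemical exposure, 8-pt half-log series from 100 uM in 0.5% DMSO, duplicates. Bidirectional curve fit vs 0.5% DMSO baseline.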

[12] = read-out: Cellular tumor antigen p53 (Homo sapiens) (UniProt P04637); experiment: LTEA_HepaRG_TP53: Life Technologies and Expression Analysis (LTEA) Assay for Tumor Protein P53 (TP53) using HepaRG (AID 2283537); details: mRNA level, 48 h; actives raise or lower the signal
In short: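 Gain or loss of TP53 mRNA signal is scored relative to 0.5% DMSO after 48 h chemical treatment of HepaRG liver cells, tested in duplicate at eight half-log concentrations up to 100 uM.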

[13] = read-out: UDP glucuronosyltransferase (UGT1A6), UGT1A6 (gene 54578); experiment: LTEA_HepaRG_UGT1A6: Life Technologies and Expression Analysis (LTEA) Assay for UDP glucuronosyltransferase (UGT1A6) using HepaRG (AID 2283539); details: mRNA level, 48 h; actives raise or lower the signal
In short: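 qRT-PCR readout of UGT1A6 mRNA (normalized to ACTB/GAPDH/POLR2A) in differentiated HepaRG cells after 48 h chemical exposure; 8 concentrations, top 100 uM, half-log steps, 0.5% DMSO. Bidirectional curve fit relative to DMSO baseline.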

[14] = read-out: X-box binding protein 1 (XBP1), XBP1 (gene 7494); experiment: LTEA_HepaRG_XBP1: Life Technologies and Expression Analysis (LTEA) Assay for X-box binding protein 1 (XBP1) using HepaRG (AID 2283540); details: mRNA level, 48 h; actives raise or lower the signal
In short: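 HepaRG, 48 h exposure, 8-pt half-log CRC top 100 uM, 0.5% DMSO vehicle, duplicates. Readout: TaqMan qRT-PCR of XBP1 mRNA, housekeeping-normalised (ACTB/GAPDH/POLR2A); bidirectional fit vs DMSO baseline.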

[15] = read-out: Nuclear factor erythroid 2-related factor 2 (Homo sapiens) (UniProt Q16236); experiment: LTEA_HepaRG_NFE2L2: Life Technologies and Expression Analysis (LTEA) Assay for Nuclear factor erythroid 2-related factor 2 (NFE2L2) Transcription Factor using HepaRG (AID 2283527); details: mRNA level, 48 h; actives raise or lower the signal
In short: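 HepaRG, 48 h dosing, 8-pt half-log series from 100 uM in 0.5% DMSO, duplicates. Read-out: NFE2L2 mRNA by qRT-PCR (ACTB/GAPDH/POLR2A normalization). Bidirectional curve fit vs DMSO baseline.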

[16] = ATG_XTT_Cytotoxicity: Cytotoxicity Assessment in the Attagene TRANS-FACTORIAL HepG2 Assay (AID 2283584; active means hit-call score of the fitted dose curve at least 0.9, where 1 is the maximum)
In short: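 XTT readout of cell number in transfected HepG2 cells, 24 h post-dosing; DMSO serves as negative control and baseline, with activity taken as loss of viability signal.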

Measured: AC50

Sequence of Signal transducer and activator of transcription 3 (Homo sapiens) (P40763 whole entry, looked up): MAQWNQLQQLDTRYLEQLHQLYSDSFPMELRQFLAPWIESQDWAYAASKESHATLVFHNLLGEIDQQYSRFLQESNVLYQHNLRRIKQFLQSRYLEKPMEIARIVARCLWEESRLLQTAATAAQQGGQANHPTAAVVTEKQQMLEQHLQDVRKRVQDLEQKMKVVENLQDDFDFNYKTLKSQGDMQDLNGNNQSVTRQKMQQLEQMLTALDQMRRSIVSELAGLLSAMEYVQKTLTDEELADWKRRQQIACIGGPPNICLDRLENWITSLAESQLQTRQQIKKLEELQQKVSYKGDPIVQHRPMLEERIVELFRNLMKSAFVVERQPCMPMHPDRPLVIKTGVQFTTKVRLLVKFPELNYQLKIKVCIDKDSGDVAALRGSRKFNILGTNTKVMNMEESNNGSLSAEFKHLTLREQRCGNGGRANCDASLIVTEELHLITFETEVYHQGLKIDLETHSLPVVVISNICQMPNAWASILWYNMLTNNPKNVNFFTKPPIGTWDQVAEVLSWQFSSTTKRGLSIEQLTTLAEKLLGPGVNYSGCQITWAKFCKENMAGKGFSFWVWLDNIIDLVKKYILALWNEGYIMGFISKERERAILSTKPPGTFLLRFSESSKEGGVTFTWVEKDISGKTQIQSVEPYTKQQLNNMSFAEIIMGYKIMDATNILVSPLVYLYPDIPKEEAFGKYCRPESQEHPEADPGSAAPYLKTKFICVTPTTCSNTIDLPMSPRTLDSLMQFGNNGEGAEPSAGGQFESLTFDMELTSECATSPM
Sequence of Nuclear factor erythroid 2-related factor 2 (Homo sapiens) (Q16236 whole entry, looked up): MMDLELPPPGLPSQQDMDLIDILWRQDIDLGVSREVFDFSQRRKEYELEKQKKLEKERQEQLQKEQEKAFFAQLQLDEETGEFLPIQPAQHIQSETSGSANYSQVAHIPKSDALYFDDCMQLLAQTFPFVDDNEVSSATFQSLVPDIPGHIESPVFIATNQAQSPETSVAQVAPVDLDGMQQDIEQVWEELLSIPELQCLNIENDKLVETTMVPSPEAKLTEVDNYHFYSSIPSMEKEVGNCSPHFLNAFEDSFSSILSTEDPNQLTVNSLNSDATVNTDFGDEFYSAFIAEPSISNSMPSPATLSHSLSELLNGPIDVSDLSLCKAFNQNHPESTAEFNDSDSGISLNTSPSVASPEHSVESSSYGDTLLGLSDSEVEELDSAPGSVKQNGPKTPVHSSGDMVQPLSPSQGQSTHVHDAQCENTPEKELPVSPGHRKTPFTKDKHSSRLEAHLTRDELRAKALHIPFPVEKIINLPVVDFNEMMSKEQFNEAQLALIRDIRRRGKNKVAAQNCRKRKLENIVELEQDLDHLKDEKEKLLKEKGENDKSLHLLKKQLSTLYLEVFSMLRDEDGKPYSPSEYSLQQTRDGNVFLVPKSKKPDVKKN
Sequence of Cellular tumor antigen p53 (Homo sapiens) (P04637 whole entry, looked up): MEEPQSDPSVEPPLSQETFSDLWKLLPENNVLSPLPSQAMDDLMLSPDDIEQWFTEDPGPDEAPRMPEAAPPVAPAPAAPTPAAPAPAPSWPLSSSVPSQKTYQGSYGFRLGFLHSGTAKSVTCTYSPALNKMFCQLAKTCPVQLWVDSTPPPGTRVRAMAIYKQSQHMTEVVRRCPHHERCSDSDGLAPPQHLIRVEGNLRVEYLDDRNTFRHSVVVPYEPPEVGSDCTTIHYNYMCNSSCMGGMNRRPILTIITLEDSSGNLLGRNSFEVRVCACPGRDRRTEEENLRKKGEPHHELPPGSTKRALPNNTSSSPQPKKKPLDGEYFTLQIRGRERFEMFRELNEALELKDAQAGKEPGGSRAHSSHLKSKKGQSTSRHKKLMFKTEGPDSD

CS(=O)(=O)c1ccc([C@@H](CC2CCCC2)C(=O)Nc2cnccn2)cc1Cl
active: [1] 79.5 µM | MYC, MYC (gene 4609) 62.7 µM | [5] 66.7 µM | [8] 94.3 µM | [9] 74.1 µM | [11] 63.5 µM | [12] 61.3 µM | [13] 89.2 µM
inactive: [2] | [3] | [4] | [6] | [7] | TIMP1, TIMP1 (gene 7076) | [10] | [14]

Cc1[nH]nc2c1N=C(c1ccccc1Cl)c1cc([N+](=O)[O-])ccc1N2
inactive: [4] | [16]
active: [1] 5.91 µM | MYC, MYC (gene 4609) 82 µM | [2] 9.48 µM | [3] 3.67 µM | [5] 5.69 µM | [15] 85.1 µM | [6] 0.449 µM | [7] 3.77 µM | [8] 28.3 µM | [9] 1.74 µM | TIMP1, TIMP1 (gene 7076) 2.38 µM | [10] 12.4 µM | [11] 8.84 µM | [13] 86.8 µM | [14] 3.64 µM

C=CC(=O)OCCN(CC)CC
inactive: [16]

CCCCCCCCCCCCOS(=O)(=O)O
active: [1] 70.2 µM | [5] 77.5 µM | [8] 80.2 µM | [9] 80.9 µM | [11] 80.5 µM | [13] 81 µM
not listed: [4] | [12] | [16]
inactive: all other assays above
